Glyco luc inh = blocks N-linked glycosylation in D54 reporter cells | D54 ERlucT glycosylation luciferase reporter, 24 h; percent of 100 nM tunicamycin response | reporter increase, % at 12.5 µM | 360,000 compounds, 0.23% hits;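 active = mean luciferase reporter signal, scaled so untreated is 0 and the glycosylation-blocking control 100, at or above a set limit in every replicate; inconclusive = mean reaches the limit but not every replicate does; inactive = mean below the limit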;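 also: luciferase carries N-glycosylation sites so blocking glycosylation raises the light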
Vif imaging = HIV Vif inhibition. 340,000 compounds, 0.35% hits. AID 602346. inhibition, % at 7.49 µM. HEK293T cells, Vif self-association by quenched fluorescence, imaging, 24 h; in the data active = inhibition above about 50%, passing the limit was not always enough; inconclusive = no clear call, values can overlap the other calls; inactive = below about 31%
PvdQ inh = P. aeruginosa PvdQ acylase inhibition; purified PvdQ acylase, fluorescence plate reader; inhibition, % at 10 µM; 340,000 compounds, 0.063% hits; AID 488965; in the data active = inhibition above about 30%, passing the limit was not always enough; inconclusive = no clear call, values can overlap the other calls
esBAF inh = blocks esBAF chromatin remodeling in mouse ES cells | reporter increase, % at 12.5 µM | AID 602393 | Bmi1-luciferase knock-in reporter, 24 h; 100% = twice the neutral-well signal | 350,000 compounds, 2% hits; in the data active = activation above about 40%; inconclusive = no clear call, values can overlap the other calls;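 also: a rise in the Bmi1 reporter signal indicates esBAF inhibition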
MITF TRPM1 HTS = MITF TRPM1 promoter activation in melanoma cells; activation, % at 12.5 µM; 300,000 compounds, 0.75% hits; AID 588334; SK-MEL-5 TRPM1-promoter luciferase, 24 h; % of positive control, neutral wells = 0;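 active = mean activation of at least 80% with every replicate also reaching 80%; inconclusive = mean reaches 80% but some replicate falls short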
Wnt act = Wnt/beta-catenin pathway activation; 300,000 compounds, 1.2% hits; AID 743398; Wnt/beta-catenin reporter cell assay, activator, plate reader; activation, % at 9.35 µM; in the data active = activation above about 30%, passing the limit was not always enough; inconclusive = no clear call, values can overlap the other calls
A number is an active result. Shown are actives, neighbours in structure and some others; about 2.9% of the full set was active somewhere.

What do the screens show for `Cc1ccc(C(=O)NCCn2cc(SCC(=O)Nc3nnc(C)s3)c3ccccc32)cc1`?
Glyco luc inh: inactive; Vif imaging: inactive; PvdQ inh: inactive; esBAF inh: 58; Wnt act: inactive

What do the screens show for `O=C(NC1CC1)c1cccc(-c2cncc3nccn23)c1`?
Glyco luc inh: inactive; Vif imaging: inactive; esBAF inh: inactive; Wnt act: inactive

How did CC1CCN(C(=O)c2cc(-c3ccccc3O)on2)CC1 do in these assays?
Glyco luc inh: inactive; Vif imaging: inactive; PvdQ inh: inactive; esBAF inh: inactive; MITF TRPM1 HTS: 104; Wnt act: 63

Results for COc1ccccc1N1CCN(C(=O)CCC(=O)N2CCN(c3ccccc3OC)CC2)CC1 ?
Glyco luc inh: inactive; Vif imaging: inactive; PvdQ inh: inactive; esBAF inh: inactive; MITF TRPM1 HTS: inactive; Wnt act: inactive

What do the screens show for `c1ccc(NCCc2ccccn2)cc1`?
Glyco luc inh: inactive; Vif imaging: inactive; PvdQ inh: inactive; esBAF inh: 46; MITF TRPM1 HTS: inactive; Wnt act: inactive

What do the screens show for `Cc1ccc(-c2cnc3cc(C)nn3c2)cc1`?
Glyco luc inh: inactive; Vif imaging: inactive; PvdQ inh: inactive; MITF TRPM1 HTS: inactive; Wnt act: inactive

What do the screens show for `CC(=O)c1c(C)[nH]c(C(=O)COC(=O)C2CC2)c1C`?
Glyco luc inh: inactive; Vif imaging: inactive; PvdQ inh: inactive; esBAF inh: inactive; MITF TRPM1 HTS: inactive; Wnt act: inactive

What do the screens show for `O=C(NC(=S)NCc1ccccc1)c1ccc(Br)o1`?
Glyco luc inh: inactive; Vif imaging: inactive; PvdQ inh: inactive; esBAF inh: inactive; MITF TRPM1 HTS: inactive; Wnt act: inactive

Results for C[C@H]1CN([C@@H](C)CO)C(=O)c2cc(NC(=O)C3CCCCC3)ccc2O[C@@H]1CN(C)C(=O)Nc1ccc(C(F)(F)F)cc1 ?
esBAF inh: inactive

How did O=C(CCCN1CCOCC1)c1ccc2c(c1)OCCO2 do in these assays?
Glyco luc inh: inactive; Vif imaging: inactive; PvdQ inh: inactive; esBAF inh: 50.0; MITF TRPM1 HTS: inactive

How did O=C(CCC1CCCN(C(=O)c2cc3ccccc3o2)C1)NCc1ccc(F)c(F)c1 (stereo not given) do in these assays?
Glyco luc inh: inactive; Vif imaging: inactive; PvdQ inh: inactive; esBAF inh: 56; Wnt act: inactive

What do the screens show for `CCCCN=C(C)c1c(O)c2ccccc2oc1=O`?
Glyco luc inh: inactive; Vif imaging: inactive; PvdQ inh: inactive; esBAF inh: 41.8; Wnt act: inactive

Results for FC(F)(F)c1ccccc1Cc1c(-c2cccc(Cl)c2)nc2ccc(Cl)cn12 ?
Glyco luc inh: inactive; esBAF inh: 56; Wnt act: inactive

How did CC(=O)c1cnn(-c2ccccc2)c1C do in these assays?
Glyco luc inh: inactive; Vif imaging: inactive; PvdQ inh: inactive; esBAF inh: inactive; MITF TRPM1 HTS: inactive; Wnt act: inactive

What do the screens show for `FC(F)(F)c1cccc(Oc2nc(-c3ccccc3)nnc2C(F)(F)F)c1`?
Glyco luc inh: inactive; Vif imaging: inactive; PvdQ inh: inactive; Wnt act: inactive

How did CCC(=O)Nc1cccc(NC(=S)NC(=O)c2ccc(C)cc2)c1 do in these assays?
Glyco luc inh: inactive; Vif imaging: inactive; PvdQ inh: inactive; esBAF inh: 96.0; MITF TRPM1 HTS: inactive; Wnt act: inactive

Results for CN(C)Cc1cn(CC[C@H]2CC[C@H](NS(=O)(=O)c3ccc(-c4ccccc4)cc3)[C@@H](CO)O2)nn1 ?
esBAF inh: inactive

What do the screens show for `O=C(CSc1nnc(-c2ccncc2)o1)Nc1cccc(F)c1`?
Glyco luc inh: inactive; Vif imaging: inactive; PvdQ inh: inactive; esBAF inh: 56; MITF TRPM1 HTS: inactive; Wnt act: inactive

How did Cn1cccc1C(=O)N/N=C/c1c(Cl)cccc1Cl do in these assays?
Glyco luc inh: inactive; Vif imaging: inactive; PvdQ inh: inactive; esBAF inh: inactive; MITF TRPM1 HTS: 92; Wnt act: inactive

How did Cc1cccc(N/N=C/c2ccc(C)s2)c1 do in these assays?
Glyco luc inh: inactive; Vif imaging: inactive; PvdQ inh: inactive; esBAF inh: 73.5; MITF TRPM1 HTS: 104.3; Wnt act: inactive

Results for C[C@@H]1CCCCO[C@@H](CN(C)Cc2ccc(Cl)c(Cl)c2)[C@@H](C)CN([C@H](C)CO)C(=O)c2cc(NS(C)(=O)=O)ccc2O1 ?
esBAF inh: inactive

Results for C/C(=N/Nc1ccc([N+](=O)[O-])cc1)c1ccc(C)cc1C ?
Glyco luc inh: inactive; Vif imaging: inactive; PvdQ inh: inactive; esBAF inh: inactive; MITF TRPM1 HTS: inactive; Wnt act: inactive

What do the screens show for `COCC(=O)Nc1ccc2c(c1)C(=O)N(C)[C@H]1CC[C@@H](CC(=O)NCc3ccccc3)O[C@@H]1CO2`?
esBAF inh: inactive

What do the screens show for `CCNC(=O)[C@@H]1[C@@H](CO)[C@@H]2Cn3c(ccc(C4=CCCC4)c3=O)[C@@H]2N1C(=O)C1CC1`?
esBAF inh: inactive

How did COc1ccc(S(=O)(=O)Nc2ccc3c(c2)CC(=O)N([C@H](C)CO)C[C@H](C)[C@H](CN(C)Cc2ccc(C(=O)O)cc2)O3)cc1 do in these assays?
esBAF inh: inactive

How did O=C(COC(=O)c1ccc(O)cc1O)c1ccc2c(c1)OCO2 do in these assays?
Glyco luc inh: inactive; Vif imaging: inactive; PvdQ inh: inactive; esBAF inh: 63.5; MITF TRPM1 HTS: inactive; Wnt act: 43.5

How did CCN(CC)CCCNc1ccc2ncn3c4ccc(O)cc4c(=O)c1c23 do in these assays?
Glyco luc inh: 81; PvdQ inh: inactive; MITF TRPM1 HTS: inactive; Wnt act: inactive

Results for CCC(CC)C(=O)Nc1ccc([N+](=O)[O-])cn1 ?
Glyco luc inh: inactive; Vif imaging: inactive; PvdQ inh: inactive; esBAF inh: inactive; MITF TRPM1 HTS: inactive; Wnt act: inactive

How did CCCCN(C=O)c1c(CC)nc2ccc(C(=O)NCCc3c[nH]c4ccccc34)cn12 do in these assays?
Glyco luc inh: inactive; Vif imaging: inactive; esBAF inh: inactive; Wnt act: inactive

Results for O=C(O)c1ccc(N/N=C/c2cccc3cccnc23)cc1 ?
Glyco luc inh: inactive; Vif imaging: inactive; PvdQ inh: inactive; MITF TRPM1 HTS: inactive; Wnt act: 40.8

What do the screens show for `Cc1cc(C)n2c(Nc3ccc4c(c3)OCCO4)c(-c3ccccc3)nc2n1`?
Glyco luc inh: inactive; Vif imaging: inactive; PvdQ inh: inactive; esBAF inh: inactive; Wnt act: 40.9

What do the screens show for `COC(=O)c1c(-c2ccc(Br)cc2)noc1N`?
Glyco luc inh: inactive; Vif imaging: inactive; PvdQ inh: inactive; esBAF inh: 56; Wnt act: inactive

What do the screens show for `CCCNC(=O)N(C)C[C@@H]1Oc2ncc(C3=CCCC3)cc2C(=O)N([C@@H](C)CO)C[C@@H]1C`?
esBAF inh: inactive

How did O=C(NC1Cc2ccccc2C1)[C@H]1[C@H](CO)[C@H]2Cn3c(cccc3=O)[C@H]2N1C(=O)C1CCC1 do in these assays?
esBAF inh: inactive

Screening data deposited in PubChem BioAssay by Broad Institute.
